The values below come from PubChem BioAssay (NCI).

SMILES strings stand for the structures. The panel holds about 83,000 compounds, 20% with a hit somewhere; the sample as a whole holds those more often.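 How to read the values: 0–100, growth inhibition (40 = 60% inhibited); 0, no net growth; -100 to 0, cell death (-40 = 40% of starting cells died; -100 = all dead).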 Active and inactive are the calls of the source. How the source made its calls: active means growth percent below 10; inactive means the rest.

The assay deals with MDA-MB-468 breast. Kind of assay: NCI-60 one-dose screen, 48 h (100 = growth as untreated, 0 = no growth, -100 = all killed). The note with it: 10 µM unless noted.
Consider `CCOC(=O)CN1CCC(C(=O)OCC)CC1`, for which the growth is 114% (inactive).

With `Cc1cc2cc3cc(C)c(N)cc3[n+](C)c2cc1N`, the growth was -28.8% (active).

`C=CCn1c(CN2CCN(c3cc4c(cc3F)c(=O)c(C(=O)O)cn4C3CC3)CC2)n[nH]c1=S`: the growth is 105% (inactive).

In the case of `O=C(N/N=C\c1ccc([N+](=O)[O-])cc1)c1ccc2nc(-c3ccc(Br)cc3)[nH]c2c1`, the growth was -33% (active).

As for `CC1=NC2=NC(=O)/C(=C3/N=C(C)C=C(c4ccccc4)N3N)NN2C(c2ccccc2)=C1`, the growth is 109% (inactive).

On to `N#CC(C#N)N=Nc1ccc(Br)cc1`, for which the growth was 0.0168% (active).

Turning to `COc1ccc(C(=O)CSc2nccc(Nc3ccc(C(=O)O)cc3)n2)cc1`, the growth is 104% (inactive).

Take `CCCC1C(C(=O)OCC)=C(N)Oc2cc(O)ccc21` (stereo unspecified): the growth is 110% (inactive).

For the compound `COc1ccc(C(O)c2cc3c(N)c(C(=O)Nc4cccc5ccccc45)sc3nc2C)cc1` (stereo unspecified), the growth was 23.7% (inactive).

With `CCNC(=O)Oc1ccc(/C(=C(/C)c2ccc(Cl)cc2)c2ccc(OCCN(C)C)cc2)cc1`, the growth was 67% (inactive).

Take `Cc1nc2ccccc2c(/C=C/c2ccc(Cl)cc2)c1C(=O)/C=C/c1ccc(Cl)cc1`: the growth is -50.9% (active).

With `COc1ccc(-c2nc(-c3ccccc3OCc3ccccc3OC)nc(C)c2C(C)=O)cc1`, the growth is 72% (inactive).

Turning to `CN(C)c1ccc(Nc2c3ccccc3nc3ccccc23)cc1`, the growth was -27.5% (active).

Consider `NC(=NCCCOc1ccc(F)cc1)Nc1ccc(Cl)c(Cl)c1`, for which the growth is 41% (inactive).

Take `COC(=O)[C@]12CCC(C)(C)C[C@H]1C1=CC[C@@H]3[C@@]4(C)C/C(=C/c5cccnc5)C(=O)C(C)(C)[C@@H]4CC[C@@]3(C)[C@]1(C)CC2`: the growth was -22.5% [100 µM] (active).

Take `CC(C)CCSc1nc(-c2ccc(F)cc2)c(C#N)c(N2CCCCC2)n1`: the growth is 104% (inactive).

For `C[C@@H]1COC(Nc2ccc3ncnc(Nc4ccc(OCc5nccs5)c(Cl)c4)c3c2)=N1`, the growth was -16.4% (active).

For the compound `CC1(c2ccc(Cl)cc2)OC(=O)CC(=O)O1`, the growth was 109% (inactive).

Regarding `COc1cc(/C=C\c2cc(/C=C\c3ccc(O)c(OC)c3)n(C(=O)COc3ccccc3)n2)ccc1O`, the growth is -1.76% (active).

Regarding `Nc1ccccc1NC(=O)c1ccc(CSc2nc(N3CCOCC3)c3cccn3n2)cc1`, the growth is -11.1% (active).

In the case of `COc1ccc(/C=N\NC(=O)CN2CCN(c3cc4c(cc3F)c(=O)c(C(=O)N/N=C/c3ccc(OC)c(OC)c3)cn4C3CC3)CC2)cc1OC`, the growth is -27.6% (active).

Consider `c1ccc(Nc2nc3c(s2)CCc2c[nH]cc2-3)nc1`, for which the growth is 83.6% (inactive).

As for `O=C1COCCN1c1ccc(NCc2cn(Cc3cccc4ccccc34)c3ccccc23)cc1`, the growth was -24.8% (active).

With `CCCCCCCC(=O)SCC/C=C/[C@@H]1CC(=O)NCc2cccc(n2)CN(Cc2ccc(Cl)cc2)CC(=O)N[C@@H](C(C)C)C(=O)O1`, the growth is 44.6% (inactive).

Regarding `O=C1C=CC2(NN=C(c3ccccc3)N2c2ccccc2)c2cccc(O)c21` (stereo unspecified), the growth is 36.2% (inactive).

`Nc1nc(-c2ccnc(Cl)c2)nn1-c1nc2ccccc2s1`: the growth was 107% (inactive).
